The target in the assay is Calcium and integrin-binding protein 1 (Homo sapiens) (UniProt Q99828). The experiment in a line: Primary qHTS for Identification of Calcium Integrin Binding Protein 1 (CIB1) Competitor (AID 1508620). Note: top concentration of the series differs between compounds. The essentials:
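Fluorescence polarization competition: GST-tagged CIB1 (1 uM final) preincubated with compound 15 min at room temperature, then FITC-labelled alphaIIb peptide (100 nM final) added. After 15 min at room temperature, polarization read at Ex 480/Em 540.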

This passage reports Potency results from PubChem BioAssay (NCATS).

Each structure is given as a SMILES string. Results filed as inconclusive are left out. Entries that show only a call come without a potency. The source made the active and inactive calls. Calls come from the whole dose curve; as a rule, active = well fitted inhibition curve with a large enough effect; inconclusive = small, poorly fitted or top-dose-only effect; inactive = flat fitted curve, though single readings scatter.

Calcium and integrin-binding protein 1 (Homo sapiens), sequence (Q99828 whole entry, looked up): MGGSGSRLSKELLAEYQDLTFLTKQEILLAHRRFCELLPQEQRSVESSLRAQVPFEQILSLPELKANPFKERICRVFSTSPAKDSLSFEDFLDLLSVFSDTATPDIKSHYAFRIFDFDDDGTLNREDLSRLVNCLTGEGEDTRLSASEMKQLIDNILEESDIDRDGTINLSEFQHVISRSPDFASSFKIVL

In the case of `O=C(NCCc1nc2ccccc2n1CCO)C1CCCCC1`, the Potency result was “inactive”. Take `S=C(Nc1ccc(Cl)c(Cl)c1)Nc1nnc(-c2ccncc2)o1`: the Potency entry is “inactive”. For `Cc1cc2c(s1)c1cnn(Cc3cc(F)cc(F)c3F)c(=O)c1n2C` the value was “inactive”; for `O=C(Cn1cc(CNC(=O)c2ccccc2)nn1)Nc1cc(C(F)(F)F)ccc1Cl`, “inactive”. For `CS(=O)(=O)/C=C/c1nc(Nc2cc(F)cc(F)c2)c2ncn(CC(F)F)c2n1` the value was “inactive”. Take `O=C(O)c1ccc2c(c1)C(=O)N(CCc1ccc(O)cc1)C2=O`: the Potency entry is “inactive”. For `Cc1ccc(OCCn2c(CCNC(=O)c3ccccc3C(F)(F)F)nc3ccccc32)cc1` the value was “inactive”; for `CC(C)(C)OC(=O)N1CCC(c2ccc(NCc3ccc(-c4ccc(C#N)cc4)o3)cc2)CC1`, “inactive”; for `COc1ccc(O)c(C2Nc3ccccc3C(=O)N2Cc2ccccc2)c1` (stereo unspecified), “inactive”.

`COc1cccc(CC(=O)Nc2nc(-c3ccc4c(c3)CCN4C(=O)c3ccccc3C)c(C)s2)c1`: the Potency result is “inactive”. With `c1ccc(CN(Cc2ccccc2)Cc2nnc(-c3cc4ccccc4[nH]3)o2)cc1` the entry was “inactive”.

As to `COc1ccc(-c2nnc3n2N=C(c2ccc(OC)c(OC)c2)CS3)c(OC)c1`, the Potency result was “inactive”.

In the case of `Cc1ccc(OCCn2c(CCNC(=O)c3ccc(F)cc3F)nc3ccccc32)cc1`, the Potency entry was “inactive”. With `COc1ccc(-c2ccc3ncnc(NCc4ccc(C)o4)c3c2)cc1OC` the entry was “inactive”. `CC(=O)Nc1sc2c(c1-c1csc3ccccc13)CCNC2`: the Potency result is “inactive”. Regarding `Cc1nc(C)c(-c2ccc3ncnc(N(C)Cc4sccc4C)c3c2)s1`, the Potency result is “inactive”. For `N#Cc1cccc(-c2noc(-c3ccccc3F)n2)c1` the value was “inactive”; for `Brc1cnc2nc(SCc3ccccc3)[nH]c2c1`, “inactive”.

Turning to `Cc1nc(-c2ccccc2)oc1-c1ccc2ncnc(NCc3ncc[nH]3)c2c1`, the Potency entry is “inactive”. For `Clc1cccc(-c2ccc3ncnc(NCc4cccnc4)c3c2)c1`, the Potency result was “inactive”. For `Cc1c(C(=O)OCC2CCCC2)[nH]c2c1C(=O)CC(c1ccco1)C2` (stereo unspecified) the value was “inactive”. With `O=C1c2ccccc2NC(c2ccc(-c3cccs3)o2)N1O` (stereo unspecified) the entry was “inactive”. With `Cc1ccc(-c2cnn(CC(=O)NCCc3ccccc3)c(=O)c2)cc1` the entry was “inactive”; with `COc1ccccc1C1=Nn2c(nnc2-c2cccc(OC)c2OC)SC1`, “inactive”; with `Cn1nnnc1Sc1ncnc2scc(-c3ccc(Br)cc3)c12`, “inactive”. Take `COc1cccc(C2=Nn3c(nnc3-c3ccccc3OC)SC2)c1`: the Potency entry was “inactive”. For `O=C(c1ccc(-c2cnc3c(O)cccc3c2)cc1)N1CCNCC1` the value was “inactive”; for `Cc1ccc(NC(=O)CSc2nnc(-c3cccc([S+](=O)([O-])N4CCCC4)c3)n2-c2c(C)cccc2C)cc1`, “inactive”. With `COc1ccc(C[C@@H](NS(=O)(=O)c2ccc(C(=O)O)cc2)C(=O)O)cc1` the entry was “inactive”; with `Cc1ccc(-c2cc(C(=O)NCc3ccc(S(C)(=O)=O)cc3)c3ccccc3n2)cc1C`, “inactive”; with `COc1ccc(CNc2ccc(N3CCN(C(C)=O)CC3)cc2)cc1OC`, “inactive”. Turning to `Cc1cc(-c2ccccc2)n2ncc(C(=O)Nc3ccc(Cl)c(Cl)c3)c2n1`, the Potency result was “inactive”. `Cc1ccc(NS(=O)(=O)c2cc3c(cc2NCC(C)(C)O)NC(=O)CC3)cc1C`: the Potency result is “inactive”. For `O=C1c2ccccc2C(=O)N1c1cccnc1` the value was “inactive”; for `Cc1cc(N[S+](=O)([O-])c2ccc(NC(=O)Cc3ccc4nccnc4c3)cc2)no1`, “inactive”; for `CCCCc1nnc(-c2cnn(C)c2N)n1CCCn1ccnc1`, “inactive”.

With `Cc1cc(C)nc(NC(=S)N2CCN(c3ccc4occc4c3)CC2)c1`, the Potency result was “inactive”. With `Cc1cnc(-c2ccccc2C2COC2)nc1NCC1CCN(c2cccnc2)CC1` the entry was “inactive”; with `COc1ccc(C2=Nn3c(nnc3-c3cc(OC)ccc3OC)SC2)cc1`, “inactive”. With `Cc1cc2c(s1)c1c(C)nn(Cc3ccccc3F)c(=O)c1n2C` the entry was “inactive”; with `COc1ccc(C2Nc3ccccc3C(=O)N2Cc2ccco2)cc1COc1ccc(N)cc1` (stereo unspecified), “inactive”; with `Cc1ccc(-c2ccc(=O)n(CC(=O)NCCCc3ccccn3)n2)cc1`, “inactive”. Turning to `CN(CCC1CCCO1)c1ncnc2ccc(-c3ccc4c(c3)OCO4)cc12` (stereo unspecified), the Potency result was “inactive”.

For `Cc1cc(C)n2ncc(C(=O)NCc3ccco3)c2n1`, the Potency entry is “inactive”.

As for `CN(C)c1cccc(-c2cnc(N3CCC(C(N)=O)CC3)nc2)c1`, the Potency result was “inactive”. For the molecule `Cc1cc(NC(=O)c2ccc([S+](=O)([O-])NCc3ccc(Cl)c(Cl)c3)cc2)no1`, the Potency entry was “inactive”.

As to `O=C(Nc1ccc(-c2nc3ccccc3[nH]2)cc1)Nc1ccc2c(c1)OCCO2`, the Potency entry is “inactive”. With `CCNc1cccc(S(=O)(=O)N2CCCN(S(=O)(=O)c3ccc4c(c3)OCCO4)CC2)c1` the entry was “inactive”.

As for `O=C(Nc1cccnc1)c1cccs1`, the Potency result was “inactive”.

In the case of `O=C(Nc1nc2cc(C(F)(F)F)ccc2s1)c1ccc(-c2cccc([N+](=O)[O-])c2)o1`, the Potency entry is “inactive”. As for `c1nc(NCc2ccoc2)c2cc(-c3ccc4c(c3)OCO4)ccc2n1`, the Potency entry is “inactive”.
